Compounds with a hit are over-represented: about 10% of the library has one in this group of screens.
KB-3-1 cytotox: kills parental KB-3-1 adenocarcinoma cells; actives 1.4% (n = 400,000); Potency, µM (highest dose often 46.1 µM), usual class: cytotoxic; KB-3-1 viability, CellTiter-Glo ATP luminescence, 72 h; note: % is set by controls: 0 for no effect and ±100 for the full control effect; nearly all actives have a fitted effect of over 60% in size
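Cytotoxicity measured as CellTiter-Glo luminescence after 72 h at 37 C. Compound titrations were pinned onto drug-naive KB-3-1 parental adenocarcinoma cells grown in DMEM with 10% FBS, and normalized data fitted to concentration-response curves.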
KB-V1 MDR tox: kills drug-selected multidrug resistant KB-V1 cells | Potency, µM (top dose mostly 46.1 µM), usual class: cytotoxic | actives 3.4% (n = 400,000) | AID 1347076 | KB-V1 MDR cells viability, CellTiter-Glo, 72 h; note: % is set by controls: 0 for no effect and ±100 for the full control effect; nearly all actives have a fitted effect of over 60% in size
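Luminescent ATP read-out (CellTiter-Glo, 10 min) measures survival of drug-selected KB-V1 MDR cells after 72 h, 37 degrees C compound exposure. Medium: phenol-red-free DMEM, 10% FBS. Values from fitted concentration-response curves.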
MCF10A rereplic: DNA re-replication induction in MCF 10a cells; MCF 10A DNA re-replication, Hoechst nuclear intensity, 48 h; Potency, µM (doses to about 46.1 µM), for the others: at the highest dose activity, positive = re-replication, most hits filed as activators; actives 2.9% (n = 350,000); AID 624296; note: % of control where 0% means no effect; nearly all actives have a fitted effect of over 50% in size
Gal4-VP16 FLuc: inhibits Gal4-VP16 luciferase reporter, ROR gamma counter-screen | actives 3.5% (n = 310,000) | Potency, µM (series often up to 53.6 µM), for inactives: at the highest dose activity, negative = inhibition, hits mostly inhibitors | AID 2546 | Drosophila S2 Gal4-VP16 UAS-luciferase, luminescence, 20 h;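 note: Gal4-VP16 expression switched on by copper sulfate through the metallothionein promoter; % is set by controls: 0 for no effect and ±100 for the full control effect; nearly all actives have a fitted effect of over 50% in size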
RORgamma inh: inhibitors of mouse ROR gamma transcriptional activity | actives 5.4% (n = 310,000) | Potency, µM (titrated, usually from 53.6 µM), for the others: top-dose activity change, negative = inhibition, actives largely listed as inhibitors | Drosophila S2 Gal4-RORgamma UAS-luciferase reporter, 20 h | AID 2551; note: % is set by controls: 0 for no effect and ±100 for the full control effect; nearly all actives have a fitted effect of over 60% in size
Target sequence (P51450 whole entry, looked up, the tested form may be a part): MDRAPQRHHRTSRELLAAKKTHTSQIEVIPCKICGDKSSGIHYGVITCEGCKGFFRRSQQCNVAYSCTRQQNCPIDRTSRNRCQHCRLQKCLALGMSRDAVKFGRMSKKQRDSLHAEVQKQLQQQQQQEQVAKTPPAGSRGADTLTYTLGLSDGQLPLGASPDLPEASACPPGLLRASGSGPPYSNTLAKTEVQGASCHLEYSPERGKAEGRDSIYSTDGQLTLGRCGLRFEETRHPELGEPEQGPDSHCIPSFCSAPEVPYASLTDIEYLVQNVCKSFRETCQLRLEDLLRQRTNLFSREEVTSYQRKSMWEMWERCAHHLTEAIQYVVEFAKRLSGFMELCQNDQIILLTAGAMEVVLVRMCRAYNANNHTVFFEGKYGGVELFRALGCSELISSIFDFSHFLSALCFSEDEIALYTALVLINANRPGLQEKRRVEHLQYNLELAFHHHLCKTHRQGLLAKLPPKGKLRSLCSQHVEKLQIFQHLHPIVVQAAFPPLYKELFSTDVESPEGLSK
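Drosophila S2 cells stably expressing Gal4-DBD/mouse RORγ fusion under metallothionein promoter plus UAS-luciferase; compound 1 h, then 700 uM CuSO4 induction for 20 h at ambient temperature; inhibition read as reduced luminescence.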
SW480 rerep: DNA re-replication induction in SW480 cells; SW480 DNA re-replication, Hoechst DNA content imaging, 48 h; Potency, µM (doses to about 46.1 µM), inactives show at the top dose re-replication activation, hits mostly activators; actives 1.8% (n = 340,000); AID 624297; note: % of control where 0% means no effect; nearly all actives have a fitted effect of over 55% in size
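250 cells/well; 23 nL cpd via pin tool; 48 hr, 37 C, 5% CO2; Hoechst 40 min; imager read of total nuclear intensity, ex 405/em 500-530 nm.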
* = called active by the depositor; i = inactive; u = inconclusive; x = no result shown; ! = not confirmed by another sample; [ ] = remark or other dose. Calls come from the whole dose curve; as a rule, active = well fitted curve in the direction sought with a large enough effect; inconclusive = small, poorly fitted or top-dose-only effect, or another doubt; inactive = no such curve, though single readings can be large; an effect the other way counts as inactive or inconclusive. Potency is the fitted concentration of half-maximal effect.

SMILES | KB-3-1 cytotox | KB-V1 MDR tox | MCF10A rereplic | Gal4-VP16 FLuc | RORgamma inh | SW480 rerep
CC(=O)c1ccc(-c2cnc3c(NC=O)cc(-c4ccccc4Oc4ccccc4)cn23)cc1 | 11.6µM* | u | x | x | x | x
CCCC(NCC(O)COc1ccc(-c2ccccc2)cc1)c1ccccc1 (centres undefined) | u | u | 4.11µM* | u | u | 5.17µM*
CC(=O)c1ccc2c(c1)N(CCCN1CCC(CCO)CC1)c1ccccc1S2 | i | u | -37.6% | 9.9%[17 µM] | 1.8%[2.98 µM] | 5.4%
COC(=O)c1sc(NC(=O)CSc2nnc(C(C)C)n2C)nc1C | i | i | -1.3% | -4.8% | 19.6% | -4.1%
COc1ccc(C(=O)c2c(C(F)(F)F)oc3c2C(=O)c2ccccc2C3=O)cc1 | u | u | 4.11µM* | -4.7% | 16.6% | 5.17µM*
CCCNC(=S)Nc1ccc(Oc2ccccc2)cc1 | u | 18.4µM* | 21.8% | 11.2µM* | 12.6µM* | u
COC(=O)C1NN=C(C(=O)c2ccccc2)C1c1ccccc1 (centres undefined) | i | 14.6µM* | -70.5% | 5.5% | 23.0% | -151.2%
Cc1nc([N+](=O)[O-])c(Br)n1Cc1ccc(Cl)c(Cl)c1 | u | u | 20.6µM* | u | 7.08µM* | u
Cc1onc(-c2ccccc2Cl)c1C(=O)N1CCCc2ccccc21 | i | u | -4.9% | -1.8% | -16.0% | -4.9%
CCCOc1ccc(C(=O)Nc2ccc(-c3cc4ccccc4oc3=O)c(C)c2)cc1 | 10.3µM* | u | x | x | x | x
C[N+]1(CCCCSc2ccc(O)cc2)CCCCC1 | 18.4µM* | i | 21.1% | -10.2% | 19.4%[10 µM] | 5.6%
COC(=O)C[C@H]1C=C[C@H](NC(=O)c2cccc(F)c2)[C@@H](CO)O1 | i | i | x | x | x | x
CC(=O)Nc1ccc(-c2ccnc3c2CC(C(=O)NCc2ccco2)O3)cc1 (centres undefined) | 0.517µM* | i | x | x | x | x
Cc1ccc(Cl)cc1N1CCN(S(=O)(=O)c2ccc3oc(=O)c4ncn(C)c4c3c2)CC1 | i | i | x | x | x | x
COc1cc(C#Cc2c(-c3cncn3C)n(C)c3ccc(-c4cc(OC)c(OC)c(OC)c4)cc23)cc(OC)c1 | 11.6µM* | u | -0.4% | x | x | u
O=C(NCCn1ccc2ccccc21)c1ccc(Cl)cc1 | i | u | x | x | x | x
COc1ccc(S(=O)(=O)N(CC(=O)Nc2cc(Cl)ccc2C)Cc2ccccc2)cc1OC | u | i | x | x | x | x
CCN(CC)C(=O)C1=C(C)N(Cc2ccc(F)cc2)C(=O)C(CC(=O)NCC2CCCCC2)C1 (centres undefined) | i | u | x | x | x | x
O=C(CNc1cccc2ccccc12)N/N=C/c1ccc([N+](=O)[O-])o1 | u | i | u | u | 11.2µM* | u
Cc1ccc(NC2=NC3(CCCCC3)N=C(N)N2)c(C)c1 | 7.31µM* | i | 14.7% | -0.7% | 0.0% | 5.1%
Cc1cccn2c(=O)c3cc(C(=O)NC4CCCC4)c(=N)n(C4CCCCC4)c3nc12 | i | i | 25.5% | 6.4% | 1.1% | 3.26µM*
CCCCNC(=NCc1cccc(C(F)(F)F)c1)Nc1ccccc1 | u | 20.6µM* | u | -4.1% | -1.2% | u
CCc1cccc(C)c1NC(=O)c1cc(S(=O)(=O)N2CCN(c3ccccc3)CC2)ccc1F | i | i | x | x | x | x
C=CCn1c(SCc2ccc(Br)cc2F)nc2cc(C(=O)O)ccc2c1=O | i | i | u | -6.6% | 24.5% | -0.6%
COc1ccc(CNC(=O)Cn2nnc(-c3ccc(C(F)(F)F)cc3)n2)cc1 | i | u | x | x | x | x
SMILES | KB-3-1 cytotox | KB-V1 MDR tox | MCF10A rereplic | Gal4-VP16 FLuc | RORgamma inh | SW480 rerep
O=C(NCCN1CCOCC1)c1ccc(/C=C2\Sc3ccccc3N(Cc3ccccc3F)C2=O)cc1 | i | u | u | -5.3% | -11.2% | 18.4µM*
CC1(C)CC[C@]2(C(=O)O)CC[C@@]3(C)C(=CCC4[C@@]5(C)CCC(O)C(C)(C)C5CC[C@@]43C)C2C1 (some centres undefined) | x | x | x | 1.2% | 12.9% | x
O=C(N/N=C/c1sc2ccccc2c1O)c1ccccc1 | i | u | u | 1.58µM* | 1.78µM* | 2.59µM*
C/C(=N\NC(=O)c1cc(Br)ccc1O)c1ccccn1 | i | i | u | 0.282µM* | 0.398µM* | u
CCN(CC)c1ccc(N=Nc2nn(C)c(C)c2[N+](=O)[O-])cc1 | i | i | 11.2% | u | 5.01µM* | 1.1%
CC(=O)Nc1ccc(Nc2nc(-c3sc(NC(C)=O)nc3C)cs2)cc1 | u | i | u | -17.2% | u | 4.7%
O=C(Nc1ccc2[nH]c(=O)[nH]c2c1)c1ccc([N+](=O)[O-])o1 | u | u | 5.8µM* | x | x | 2.91µM*
COc1ccc(C(=O)NC(=S)Nc2ccc(CN3CCOCC3)cc2)cc1Cl | i | i | 0.5% | u | 12.6µM* | -4.3%
COc1ccc2oc3cc(NCCN(C)C)ccc3c(=O)c2c1 | i | i | x | x | x | x
COC(=O)[C@@H]1O[C@@H](c2c(OC)c(OC)c(C)c(OC)c2OC)[C@H](C)[C@@H](O)[C@@H]1C | x | x | x | 0.5%[10 µM] | 7.2%[10 µM] | x
Cc1cccc(NC(=O)/C(C#N)=C/c2cccc([N+](=O)[O-])c2)n1 | i | i | 20.6µM* | -3.9% | -1.0% | u
C=CCOc1ccc(/C=N\NC(N)=S)cc1 | i | u | u | 24.4% | 32.0% | -116.8%
CN1CCc2c(sc3c2C(=O)NC(c2ccc(-c4ccc(Cl)cc4)o2)N3)C1 (centres undefined) | i | i | 23.1µM* | -4.4% | -11.2% | u
Cc1cc(-c2ccc(S(=O)(=O)N(C)c3ccc(C)c(C)c3)s2)on1 | 13µM* | 7.31µM* | 10.3µM* | -7.0% | 13.2% | u
CC1(C)CC1C(=O)Nc1ccc([N+](=O)[O-])cc1Br (centres undefined) | i | i | 0.3% | 1.0% | -17.1% | 1.8%
NC1CONC1=O (centres undefined) | x | x | x | 9.4% | -0.1% | x
Cc1cccc(C)c1-n1ncc(C(=O)N2CCN(c3ccccc3)CC2)c1C1CCN(C(=O)OC(C)(C)C)CC1 | u | i | x | x | x | x
Cc1nc(-c2coc3c(O)c(O)ccc3c2=O)cs1 | x | x | x | -6.3% | 4.3% | x
O=C(N/N=C/c1cccc([N+](=O)[O-])c1)c1cc(-c2ccc3c(c2)OCO3)n[nH]1 | i | i | 11.6µM* | u | 1.8% | -121.9%
CC1C(=O)N(Cc2cn(CCC3OCCO3)nn2)CCS(=O)(=O)N1Cc1ccc(-c2ccccc2)cc1 (centres undefined) | i | i | x | x | x | x
COc1ccc(CNC(=O)CCn2c(=O)oc3ccccc32)cc1 | i | i | 1.6% | -1.7% | -1.4% | 1.2%
O=C(NCCc1ccc(Cl)cc1)c1nnc(Cc2ccc(Cl)cc2Cl)o1 | i | i | x | x | x | x
O=C(CSc1ncccc1C(=O)O)c1ccccc1F | i | i | 7.5% | -6.8% | 42.2% | 4.1%

Screening data: PubChem BioAssay, National Center for Advancing Translational Sciences (NCATS)
